Experiment [1] can be described thus: qHTS assay to identify small molecule agonists of the estrogen receptor alpha (ER-alpha) signaling pathway in the presence of an antagonist - cell viability counter screen (AID 1259386). Also: series mostly up to about 92 µM; nearly all actives have a fitted effect of over 30% in size. Put shortly:
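Compounds tested at 15 concentrations for 22 h at 37C alongside 10.0nM (final) ICI-182,780 antagonist, in VM7Luc4E2 cells grown in phenol red-free, charcoal-stripped medium. Viability read by CellTiter-Fluor fluorescence after 1 h reagent incubation.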

For experiment [2], the target named is Progesterone receptor (Homo sapiens) (UniProt P06401). The experiment in a line: qHTS assay to identify small molecule agonists of the progesterone receptor (PR) signaling pathway (AID 1346784; calls by dose curve; also: nearly all actives have a fitted effect of over 30% in size). Put shortly:
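The screen uses PR-UAS-bla HEK 293T cells in charcoal-stripped serum (2%). Compounds are applied for 16 hr at 37C after a 6 hr pre-incubation, and reporter activity is detected with a FRET beta-lactamase substrate after 2 hr at room temperature.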

Experiment [3] has the same target. Put plainly: qHTS assay to identify small molecule antagonists of the progesterone receptor (PR) signaling pathway (AID 1346795; active = well fitted inhibition curve with a large enough effect in the signal ratio in the repeat runs, not every such curve was filed as active; the % refers to the signal ratio; also: potency is read from the fitted curve at half-maximal effect). The procedure, abridged:
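After 6 hr plating at 37C in 2% stripped-serum medium, PR-UAS-bla HEK293T cells got compounds, then 1 nM R5020. Sixteen hours later, LiveBLAzer substrate was applied for 2 hr at room temperature and fluorescence was recorded.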

The nature of experiment [4]: qHTS assay to identify small molecule antagonists of the progesterone receptor (PR) signaling pathway - cell viability counter screen (AID 1346798). Also: series mostly up to about 92 µM; nearly all actives have a fitted effect of over 50% in size. Put shortly: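 Viability was determined by ATP-based luminescence (CellTiter-Glo) in PR-UAS-bla HEK293T cells cultured in 2% charcoal-stripped serum and incubated 16 hr with compounds under R5020 stimulation.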
A short description of experiment [5]: qHTS assay to identify small molecule agonists of the progesterone receptor (PR) signaling pathway - cell viability counter screen (AID 1346799; calls by dose curve; also: nearly all actives have a fitted effect of over 45% in size). The procedure, abridged: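 Viability was scored by ATP luminescence (CellTiter-Glo, 30 min, room temperature) in the same wells used for the reporter readout, after 16 hr compound exposure of PR-UAS-bla HEK293T cells.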

Experiment [6] can be described thus: qHTS assay to identify small molecule antagonists of the TGF-beta/Smad signaling pathway - cell viability counter screen (AID 1346824). Also: nearly all actives have a fitted effect of over 50% in size. Put shortly: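 SBE-bla HEK 293T cells, incubated overnight, then compound plus 0.25 ng/mL TGF-beta1 (stock added) for 5 hr at 37 C. Viability was read in the same wells by CellTiter-Glo luminescence after 30 min at room temperature.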

Experiment [7] in a line: qHTS assay to identify small molecule agonists of the TGF-beta/Smad signaling pathway - cell viability counter screen (AID 1346829). Also: nearly all actives have a fitted effect of over 45% in size. Also: potency is read from the fitted curve at half-maximal effect. Put shortly: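 In parallel with the Smad reporter read, viability of HEK 293T cells stably carrying SBE-bla is quantified by ATP luminescence following 5 hr compound treatment.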
The nature of experiment [8]: qHTS assay to identify small molecule agonists of the TGF-beta/Smad signaling pathway (AID 1346859; active = well fitted activation curve with a large enough effect in the signal ratio in the repeat runs, not every such curve was filed as active; the % refers to the signal ratio; also: series mostly up to about 77 µM). The procedure, abridged:
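Dual-wavelength fluorescence (460/530 nm emission) quantified beta-lactamase expression under the Smad binding element in HEK 293T cells following 5 hr compound treatment at 37 C.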

Experiment [9] deals with Thyrotropin-releasing hormone receptor (Homo sapiens) (UniProt P34981). Put plainly: qHTS assay to identify small molecule antagonists of the thyrotropin-releasing hormone receptor (TRHR) signaling pathway (AID 1346877; active = well fitted inhibition curve with a large enough effect in the repeat runs, not every such curve was filed as active; also: series mostly up to about 51 µM). Put shortly:
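Antagonist mode: after a 5 min room-temperature compound exposure, cells were stimulated with 1 nM (final) TRH. Dye-loaded TRHR-HEK293 cells were used, and calcium-dependent fluorescence was followed for 3 min, with 15-point titrations run in triplicate.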

Experiment [10] shares this target. The experiment in a line: qHTS assay to identify small molecule agonists of the thyrotropin-releasing hormone receptor (TRHR) signaling pathway (AID 1346891; calls by dose curve;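 also: HEK293 cells expressing TRHR with calcium dye readout; series mostly up to about 58 µM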). The procedure, abridged:
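Kinetic fluorescence (3 min, 1 s intervals) reported intracellular calcium after compound transfer onto TRHR-Hek293 cells pre-loaded with dye for 2 h at 37 °C.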

A short description of experiment [11]: Human pregnane X receptor (PXR) small molecule agonists, qHTS cell viability counter screen (AID 1346977). Also: nearly all actives have a fitted effect of over 50% in size. Put shortly: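 HepG2 cells stably carrying the PXR-Luc reporter are cultured with 5% charcoal-stripped FBS and treated with compounds for 24hr. CellTiter-Fluor is added at 23hr and fluorescence is read after 1hr.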
Experiment [12] is described as follows: Caspase-3/7 induction in HepG2 cells by small molecules, qHTS assay (AID 1346978). Also: nearly all actives have a fitted effect of over 15% in size. The procedure, abridged: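 Wild-type HepG2 cells, 2,000/well, settled 5 hr at 37 C and 5% CO2, then compound-treated for 17 hr; caspase-3/7 activity read by luminescent Caspase-Glo 3/7 after 30 min at room temperature.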
Experiment [13] is described as follows: Caspase-3/7 induction in CHO-K1 cells by small molecules, qHTS cell viability counter screen (AID 1346979). Also: nearly all actives have a fitted effect of over 35% in size. Also: potency is read from the fitted curve at half-maximal effect. The procedure, abridged:
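Seeding: 1,500 CHO-K1 cells/well. Rest: 5hr, 37C. Treatment: compounds in DMSO, 16hr. Read: CellTiter-Fluor, 1hr, fluorescence.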

A short description of experiment [14]: Caspase-3/7 induction in CHO-K1 cells by small molecules, qHTS assay (AID 1346980). Also: nearly all actives have a fitted effect of over 15% in size. Put shortly: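 Wild-type CHO-K1 cells exposed to compounds for 17hr at 37 C, 5% CO2. Caspase-3/7 activity then measured by Caspase-Glo 3/7 luminescence after 30min at room temperature.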
A short description of experiment [15]: Caspase-3/7 induction in HepG2 cells by small molecules, qHTS cell viability counter screen (AID 1346981). Also: series mostly up to about 92 µM; nearly all actives have a fitted effect of over 30% in size. Put shortly: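 CellTiter-Fluor fluorescence measured viability in the same wells used for Caspase-Glo 3/7. HepG2 (wild type) at 2,000 cells/well were pre-incubated 5 hr, dosed, and given reagent at 16 hr, with 1 hr further at 37C.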
In experiment [16] the target is Nuclear receptor subfamily 1 group I member 2 (Homo sapiens) (UniProt O75469). Put plainly: Human pregnane X receptor (PXR) small molecule agonists, qHTS assay (AID 1346982). Also: nearly all actives have a fitted effect of over 35% in size. Also: potency is read from the fitted curve at half-maximal effect. The procedure, abridged: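 Agonist mode: luminescence from ONE-Glo after 24 h compound exposure at 37C in HepG2 cells carrying hPXR-responsive CYP3A4 luciferase, plated in charcoal-stripped serum medium 5 h beforehand.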

Experiment [17] addresses Acetylcholinesterase (Homo sapiens) (UniProt P22303). Put plainly: Acetylcholinesterase (AChE) small molecule antagonists: colormetric cell-based qHTS assay (AID 1347395; calls by dose curve; also: nearly all actives have a fitted effect of over 30% in size). The procedure, abridged:
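Quantitative HTS in attached SH-SY5Y cells: 30 min compound exposure, then 90 min with acetylthiocholine and DTNB at 37 C; colour from thiocholine reports AChE activity.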

Several values for one entry are separate records, joined by “and”; a condition that tells them apart may be missing. Identical values can stand only once. Inconclusive results are not listed. More than one record can exist for a structure, and the calls need not agree. Activity calls are given as the source filed them. Unless noted, calls follow the shape of the dose curve; as a rule, active = well fitted curve in the direction sought with a large enough effect in the repeat runs; inconclusive = weak or mixed curves; inactive = no such curve, though single readings can be large; an effect the other way counts as inactive or inconclusive.

Chain of Acetylcholinesterase (Homo sapiens) (P22303 whole entry, looked up): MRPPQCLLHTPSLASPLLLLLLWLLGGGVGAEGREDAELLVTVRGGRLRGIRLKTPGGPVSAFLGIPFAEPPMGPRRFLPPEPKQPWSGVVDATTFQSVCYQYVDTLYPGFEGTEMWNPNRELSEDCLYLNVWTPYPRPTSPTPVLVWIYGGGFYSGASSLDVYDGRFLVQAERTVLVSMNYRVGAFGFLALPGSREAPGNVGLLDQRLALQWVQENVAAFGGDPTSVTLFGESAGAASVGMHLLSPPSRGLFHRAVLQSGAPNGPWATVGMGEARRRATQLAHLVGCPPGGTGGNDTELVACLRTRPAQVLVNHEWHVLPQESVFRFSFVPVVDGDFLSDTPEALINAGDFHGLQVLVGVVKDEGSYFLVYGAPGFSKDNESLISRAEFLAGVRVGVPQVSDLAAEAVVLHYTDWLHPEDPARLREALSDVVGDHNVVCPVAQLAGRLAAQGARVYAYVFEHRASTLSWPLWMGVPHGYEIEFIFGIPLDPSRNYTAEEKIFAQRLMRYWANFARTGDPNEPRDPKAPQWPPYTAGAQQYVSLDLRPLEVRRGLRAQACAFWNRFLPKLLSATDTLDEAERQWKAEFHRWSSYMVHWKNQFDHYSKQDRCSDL
Chain of Progesterone receptor (Homo sapiens) (P06401 whole entry, looked up): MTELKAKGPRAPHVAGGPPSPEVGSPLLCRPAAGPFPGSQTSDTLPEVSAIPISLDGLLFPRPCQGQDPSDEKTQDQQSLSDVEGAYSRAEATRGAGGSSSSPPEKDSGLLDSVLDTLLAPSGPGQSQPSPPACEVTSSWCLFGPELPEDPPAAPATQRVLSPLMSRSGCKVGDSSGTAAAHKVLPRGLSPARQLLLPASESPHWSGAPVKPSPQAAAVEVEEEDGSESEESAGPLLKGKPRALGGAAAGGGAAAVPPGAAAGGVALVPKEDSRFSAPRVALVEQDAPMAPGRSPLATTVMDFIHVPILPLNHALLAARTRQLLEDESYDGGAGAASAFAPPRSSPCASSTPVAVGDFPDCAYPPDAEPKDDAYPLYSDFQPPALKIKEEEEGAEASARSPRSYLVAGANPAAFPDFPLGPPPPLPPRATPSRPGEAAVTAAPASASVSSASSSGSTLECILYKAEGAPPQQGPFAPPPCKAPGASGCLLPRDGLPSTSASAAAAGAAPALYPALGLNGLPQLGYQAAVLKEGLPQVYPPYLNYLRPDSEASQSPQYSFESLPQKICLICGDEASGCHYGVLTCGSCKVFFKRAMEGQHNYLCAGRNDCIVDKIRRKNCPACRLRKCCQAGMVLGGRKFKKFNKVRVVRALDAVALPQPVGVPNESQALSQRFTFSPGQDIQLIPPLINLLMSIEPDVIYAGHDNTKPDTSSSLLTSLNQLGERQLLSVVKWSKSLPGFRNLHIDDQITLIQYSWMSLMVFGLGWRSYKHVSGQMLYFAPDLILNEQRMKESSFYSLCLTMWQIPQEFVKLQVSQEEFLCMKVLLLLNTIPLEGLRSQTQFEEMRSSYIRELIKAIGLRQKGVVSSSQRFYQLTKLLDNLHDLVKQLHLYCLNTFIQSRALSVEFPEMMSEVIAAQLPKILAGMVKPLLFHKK
Chain of Nuclear receptor subfamily 1 group I member 2 (Homo sapiens) (O75469 whole entry, looked up): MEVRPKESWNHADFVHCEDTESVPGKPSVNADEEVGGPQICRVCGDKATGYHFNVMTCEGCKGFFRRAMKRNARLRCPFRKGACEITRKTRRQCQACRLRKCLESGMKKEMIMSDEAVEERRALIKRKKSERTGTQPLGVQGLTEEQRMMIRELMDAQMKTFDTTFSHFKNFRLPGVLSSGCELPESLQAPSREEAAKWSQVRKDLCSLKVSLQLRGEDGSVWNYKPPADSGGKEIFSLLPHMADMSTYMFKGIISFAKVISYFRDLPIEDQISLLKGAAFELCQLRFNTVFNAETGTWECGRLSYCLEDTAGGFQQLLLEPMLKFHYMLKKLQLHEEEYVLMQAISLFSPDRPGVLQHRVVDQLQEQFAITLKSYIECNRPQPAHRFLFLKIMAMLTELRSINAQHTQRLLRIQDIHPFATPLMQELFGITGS
Chain of Thyrotropin-releasing hormone receptor (Homo sapiens) (P34981 whole entry, looked up): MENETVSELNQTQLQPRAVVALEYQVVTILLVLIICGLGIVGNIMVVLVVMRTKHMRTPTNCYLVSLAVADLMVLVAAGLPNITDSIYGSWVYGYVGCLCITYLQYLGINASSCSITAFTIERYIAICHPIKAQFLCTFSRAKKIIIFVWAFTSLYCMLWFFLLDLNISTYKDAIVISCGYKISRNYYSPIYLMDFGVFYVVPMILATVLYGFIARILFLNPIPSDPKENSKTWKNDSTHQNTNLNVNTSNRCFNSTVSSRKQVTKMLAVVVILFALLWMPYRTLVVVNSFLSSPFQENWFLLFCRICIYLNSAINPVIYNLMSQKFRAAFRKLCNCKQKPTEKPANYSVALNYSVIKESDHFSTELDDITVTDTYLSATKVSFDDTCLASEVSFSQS

For the molecule `O=[N+]([O-])c1ccc(Cl)c(Cl)c1Cl`, the Potency result in experiment [1], in experiment [2], in [3], in [4], in experiment [5] and in experiment [6] was “inactive” throughout. The Potency entry in experiment [7], in [9], in experiment [10], in experiment [11], in experiment [12] and in experiment [13] was “inactive” each time. Besides, the Potency result in [14], in experiment [15], in [16] and in [17] was “inactive” in each case. For the same molecule, the result in experiment [8] was inactive.

As for `C=CC(=C)C`, the Potency entry in experiment [1], in [2], in experiment [3], in experiment [4], in experiment [5] and in experiment [6] was “inactive” throughout. Also, the Potency result in [7], in experiment [10], in [11], in [12], in experiment [13] and in experiment [14] was “inactive” in each case. In addition, the Potency entry in [15], in experiment [16] and in experiment [17] was “inactive” in each case. Moreover, the molecule was classed as inactive in [8].

As to `CCN(CC)C(=O)N[C@@H]1C=C2c3cccc4[nH]cc(c34)C[C@@H]2N(C)C1`, the Potency result in experiment [1], in experiment [2], in experiment [3], in [4], in [5] and in [6] was “inactive” each time. In addition, the Potency result in experiment [7], in experiment [9], in [10], in experiment [11], in experiment [12] and in [14] was “inactive” in each case. Further, the Potency result in [15] was “inactive”.

On to `[O]=[Cr][O][Cr]=[O]`, for which the Potency result in [1], in experiment [2], in [3], in [4], in [5] and in experiment [6] was “inactive” in each case. For the same molecule, the Potency entry in experiment [7], in experiment [9], in [10], in experiment [11], in [12] and in [13] was “inactive” each time. For the same molecule, the Potency result in experiment [14], in experiment [15], in [16] and in experiment [17] was “inactive” each time. Also, the outcome in [8] was inactive.

For the molecule `O=[N+]([O-])C(Br)Br`, the Potency entry in experiment [1], in experiment [2], in [3], in [4], in [5] and in experiment [6] was “inactive” throughout. Also, the Potency entry in [7], in [9], in experiment [10], in [11], in experiment [12] and in [13] was “inactive” throughout. Moreover, the Potency entry in experiment [14], in [15], in experiment [16] and in experiment [17] was “inactive” throughout. Moreover, the molecule was called inactive in [8].

Turning to `ClC1=C(Cl)[C@]2(Cl)[C@H]3[C@H]([C@@H]4C=C[C@H]3C4)[C@@]1(Cl)C2(Cl)Cl`, the Potency result in [1], in experiment [2], in experiment [4], in experiment [5], in experiment [6] and in [9] was “inactive” each time. In addition, the Potency result in experiment [10], in [11], in experiment [12], in experiment [15] and in [17] was “inactive” each time. Besides, the Potency in [3] was 21.7 µM (active); in experiment [7], “inactive and 49 µM (active)”; in [16], 34.3 µM (active) and inactive. The molecule was classed as inactive in experiment [8].

On to `CCCC[N+]1(C)CCCC1` (tested in a mixture with another compound), for which the Potency result in experiment [1], in [2], in experiment [3], in [4], in experiment [5] and in [6] was “inactive” each time. For the same molecule, the Potency entry in experiment [7], in experiment [12] and in [14] was “inactive” each time. The call in experiment [8] was inactive. The Potency in experiment [13] was 61.9 µM (active); in [16], 69.4 µM (active).

The values are drawn from PubChem BioAssay (Tox21).
